Records with an inconclusive call do not appear. Calls of active or inactive are those of the source. The call rests on the fitted dose curve; in most records, active means well fitted curve in the direction sought with a large enough effect in the repeat runs; inconclusive means weak or mixed curves; inactive means no such curve, though single readings can be large; an effect the other way counts as inactive or inconclusive.
Key:
[1] = qHTS RealTime-Glo MT Cell Viability Assay in HepG2 cells - 24 hour (AID 1224867); further: nearly all actives have a fitted effect of over 50% in size
Procedure, shortened: (§1)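 Luminescence read-out: viable HepG2 cells reduce a prosubstrate to a NanoLuc substrate, giving a signal proportional to live cell number. Reads taken at 0, 8, 16, 24, 32 and 40 h of compound exposure at 37 C.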

[2] = qHTS RealTime-Glo MT Cell Viability Assay in HEK293 cells - 32 hour (AID 1224868); further: top concentration of the series differs between compounds; nearly all actives have a fitted effect of over 50% in size
Procedure, shortened: (§2)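 Nonlytic real-time viability readout: viable cells convert prosubstrate to NanoLuc substrate, giving luminescence proportional to live cell number. HEK293, 600 cells/well, compound added after 5 h, continuous culture at 37 C.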

[3] = A CellTox Green Cytotoxicity Assay to monitor cytotoxicity in HEK293 cells - 0 hour (AID 1224869); further: nearly all actives have a fitted effect of over 50% in size
Procedure, shortened: (§3)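 Dead-cell fluorescence measured kinetically: asymmetric cyanine dye, HEK293, 600 cells/well, 5 h settle, 23 nL cpd/DMSO, 37 C, reads 0–40 h every 8 h.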

[4] = qHTS RealTime-Glo MT Cell Viability Assay in HepG2 cells - 40 hour (AID 1224870); further: nearly all actives have a fitted effect of over 50% in size
Procedure, shortened: (§4)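 Real-time viability: cells seeded at 600 per well together with NanoLuc and cell-permeant prosubstrate, compounds added after 5 h incubation. Luminescence tracked at 0, 8, 16, 24, 32 and 40 h of exposure.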

[5] = A CellTox Green Cytotoxicity Assay to monitor cytotoxicity in HEK293 cells - 40 hour (AID 1224871); further: nearly all actives have a fitted effect of over 45% in size
Procedure, shortened: as §3

[6] = qHTS RealTime-Glo MT Cell Viability Assay in HEK293 cells - 16 hour (AID 1224872)
Procedure, shortened: as §2

[7] = qHTS RealTime-Glo MT Cell Viability Assay in HepG2 cells - 8 hour (AID 1224873); further: nearly all actives have a fitted effect of over 55% in size
Procedure, shortened: as §4

[8] = qHTS RealTime-Glo MT Cell Viability Assay in HEK293 cells - 40 hour (AID 1224874); conditions: RealTime-Glo luminescence, stronger effect = lower value; further: nearly all actives have a fitted effect of over 50% in size
Procedure, shortened: (§5)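 600 HEK293 cells per well, dispensed already mixed with RealTime-Glo MT reagents. Compound dosing came 5 h later. The same wells were read for luminescence at 0, 8, 16, 24, 32 and 40 h of exposure at 37 C.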

[9] = A CellTox Green Cytotoxicity Assay to monitor cytotoxicity in HEK293 cells - 24 hour (AID 1224875); further: series mostly up to about 77 µM; nearly all actives have a fitted effect of over 45% in size
Procedure, shortened: as §3

[10] = qHTS RealTime-Glo MT Cell Viability Assay in HepG2 cells - 32 hour (AID 1224877); further: nearly all actives have a fitted effect of over 55% in size
Procedure, shortened: as §1

[11] = A CellTox Green Cytotoxicity Assay to monitor cytotoxicity in HepG2 cells - 24 hour (AID 1224878); further: nearly all actives have a fitted effect of over 45% in size
Procedure, shortened: (§6)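 First, HepG2 cells (600/well) mixed with reagent were plated; second, after 5 h at 37 C they received compounds via pintool; third, fluorescence was measured at 0 h through 40 h at 8 h intervals.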

[12] = A CellTox Green Cytotoxicity Assay to monitor cytotoxicity in HepG2 cells - 40 hour (AID 1224879); further: nearly all actives have a fitted effect of over 40% in size
Procedure, shortened: as §6

[13] = qHTS RealTime-Glo MT Cell Viability Assay in HEK293 cells - 0 hour (AID 1224880); further: top concentration of the series differs between compounds; nearly all actives have a fitted effect of over 45% in size
Procedure, shortened: as §5

[14] = A CellTox Green Cytotoxicity Assay to monitor cytotoxicity in HEK293 cells - 32 hour (AID 1224881); further: nearly all actives have a fitted effect of over 40% in size
Procedure, shortened: as §3

[15] = A CellTox Green Cytotoxicity Assay to monitor cytotoxicity in HepG2 cells - 0 hour (AID 1224882); further: nearly all actives have a fitted effect of over 35% in size
Procedure, shortened: as §6

[16] = A CellTox Green Cytotoxicity Assay to monitor cytotoxicity in HEK293 cells - 8 hour (AID 1224884); further: nearly all actives have a fitted effect of over 35% in size
Procedure, shortened: as §3

[17] = qHTS RealTime-Glo MT Cell Viability Assay in HepG2 cells - 16 hour (AID 1224885); further: nearly all actives have a fitted effect of over 50% in size
Procedure, shortened: as §1

[18] = qHTS RealTime-Glo MT Cell Viability Assay in HEK293 cells - 24 hour (AID 1224886)
Procedure, shortened: as §2

[19] = A CellTox Green Cytotoxicity Assay to monitor cytotoxicity in HepG2 cells - 16 hour (AID 1224876); further: nearly all actives have a fitted effect of over 45% in size
Procedure, shortened: as §6

[20] = A CellTox Green Cytotoxicity Assay to monitor cytotoxicity in HepG2 cells - 32 hour (AID 1224883); further: nearly all actives have a fitted effect of over 50% in size
Procedure, shortened: as §6
On the % scale 0 is the no-effect control and ±100 the full control effect.

C[C@@H]1CC[C@@]2(OC1)O[C@H]1C[C@H]3[C@@H]4CC[C@H]5C[C@@H](O)CC[C@]5(C)[C@H]4CC(=O)[C@]3(C)[C@H]1[C@@H]2C
inactive: activity change, negative = cytotoxicity [1] -0.436% [at 6.97 µM] | activity change, negative = cytotoxic [2] -2.31% [at 6.97 µM] | cytotoxicity [3] -2.97% [at 6.97 µM] | activity change, negative = cytotoxic [4] -0.288% [at 6.97 µM] | cytotoxicity increase [5] -2.28% [at 6.97 µM] | activity change, negative = cytotoxicity [6] -0.344% [at 6.97 µM] | viability change, negative = cytotoxic [7] 1.5% [at 6.97 µM] | max response [8] -0.328% | activity change [9] -2.49% [at 6.97 µM, stronger effect = higher value] | activity change, negative = cytotoxic [10] 1.67% [at 6.97 µM] | cytotoxicity [11] -7.96% [at 6.97 µM] | cytotoxicity increase [12] -2.78% [at 6.97 µM] | activity change, negative = cytotoxicity [13] 0.253% [at 6.97 µM] | cytotoxicity increase [14] -0.706% [at 6.97 µM] | cytotoxicity [15] 2.51% [at 6.97 µM] | cytotoxicity increase [16] -0.568% [at 6.97 µM] | activity change, negative = cytotoxic [17] 0.914% [at 6.97 µM] | activity change, negative = cytotoxicity [18] -0.905% [at 6.97 µM]

O=C(O)COc1ccc2ccccc2c1
inactive: outcome [1] | outcome [2] | outcome [3] | outcome [4] | Potency [5] | outcome [6] | outcome [7] | max response [8] 1.62% | Potency [9] | outcome [10] | Potency [11] | Potency [12] | Potency [13] | Potency [14] | Potency [15] | Potency [16] | outcome [17] | outcome [18]

O=C[C@@H](O)[C@H](O)[C@H](O)CO
inactive: outcome [1] | outcome [2] | outcome [3] | outcome [4] | Potency [5] | outcome [6] | outcome [7] | max response [8] -1.95% | Potency [19] | outcome [10] | Potency [11] | Potency [12] | Potency [14] | Potency [15] | Potency [20] | Potency [16] | outcome [18]

CCCc1ccc(O)c(OC)c1
inactive: outcome [1] | outcome [2] | outcome [3] | outcome [4] | Potency [5] | outcome [6] | outcome [7] | max response [8] 6.36% | Potency [9] | Potency [11] | Potency [12] | Potency [13] | Potency [14] | Potency [15] | Potency [20] | Potency [16] | outcome [17] | outcome [18]

CCC(C)c1nccnc1OC (configuration not stated)
inactive: outcome [1] | outcome [2] | outcome [3] | outcome [4] | Potency [5] | outcome [6] | outcome [7] | max response [8] 1.32% | Potency [9] | outcome [10] | Potency [11] | Potency [12] | Potency [13] | Potency [14] | Potency [15] | Potency [20] | outcome [17] | outcome [18]

C=CCN(CC=C)CC=C
inactive: outcome [1] | outcome [2] | outcome [3] | outcome [4] | Potency [5] | outcome [6] | outcome [7] | max response [8] 12.2% | Potency [19] | outcome [10] | Potency [11] | Potency [12] | Potency [13] | Potency [15] | Potency [16] | outcome [17]

CC(CN1CC(=O)NC(=O)C1)N1CC(=O)NC(=O)C1 (configuration not stated)
inactive: outcome [1] | outcome [2] | outcome [3] | outcome [4] | Potency [5] | outcome [6] | outcome [7] | max response [8] -4.03% | Potency [19] | outcome [10] | Potency [11] | Potency [12] | Potency [14] | Potency [15] | Potency [20] | Potency [16] | outcome [17] | outcome [18]

C=COCCCCO
inactive: outcome [1] | outcome [2] | outcome [3] | outcome [4] | Potency [5] | outcome [6] | outcome [7] | max response [8] -1.03% | Potency [9] | outcome [10] | Potency [11] | Potency [12] | Potency [13] | Potency [14] | Potency [20] | Potency [16] | outcome [18]

CCCCN(CCCC)CCCCCCN(CCCC)CCCC
inactive: outcome [1] | outcome [2] | outcome [3] | outcome [4] | Potency [5] | outcome [6] | outcome [7] | max response [8] -10.4% | Potency [9] | Potency [12] | Potency [13] | Potency [14] | Potency [20] | Potency [16] | outcome [17]

C=C(C)C(=O)OCCCC
inactive: outcome [1] | outcome [2] | outcome [3] | outcome [4] | Potency [5] | outcome [6] | outcome [7] | max response [8] 11.4% | Potency [9] | outcome [10] | Potency [11] | Potency [12] | Potency [14] | Potency [20] | Potency [16] | outcome [17] | outcome [18]
